# Read-outs that look alike come from different tables or passages of the source.
# Columns and labels:
# Conditions in all cases: n = 1
# [1] = system: VRK2
# [2] = system: WEE1
# [3] = system: WEE2
# [4] = system: WNK1
# [5] = system: WNK2
# [6] = system: WNK3
# [7] = system: WNK4
# [8] = system: T1, YANK1
# T1 construct: gene STK32A
# [9] = system: T2, YANK2
# T2 construct: gene STK32B
# [10] = system: T3, YANK3
# T3 construct: gene STK32C
# [11] = system: T4, YES
# T4 construct: gene YES1
# [12] = system: T5, YSK1
# T5 construct: gene STK25
# [13] = system: T6, YSK4
# T6 construct: gene MAP3K19
# [14] = system: ZAK
# [15] = system: ZAP70
# [16] = system: T7, p38-alpha
# T7 construct: gene MAPK14
# [17] = system: T8, p38-beta
# T8 construct: gene MAPK11
# [18] = system: p38-delta
# [19] = system: T9, p38-gamma
# T9 construct: gene MAPK12
# [20] = concentration: 1 μM, replicates: in singlicate
# 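Further: KINOMEscan kinase panel screen.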
compound,measurement,setting,value
COc1ccc(CNC(=O)NC2CCN(c3ccnc(Nc4cc(OC)c(OC)c(OC)c4)n3)C2)cc1 (centres unmarked) [GSK1379748],%Inh,[1]; [20],14%
same,%Inh,[2]; [20],5%
same,%Inh,[3]; [20],0%
same,%Inh,[4]; [20],7%
same,%Inh,[5]; [20],30%
same,%Inh,[6]; [20],30%
same,%Inh,[7]; [20],52%
same,%Inh,[8]; [20],0%
same,%Inh,[9]; [20],0%
same,%Inh,[10]; [20],0%
same,%Inh,[11]; [20],0%
same,%Inh,[12]; [20],9%
same,%Inh,[13]; [20],13%
same,%Inh,[14]; [20],5%
same,%Inh,[15]; [20],3%
same,%Inh,[16]; [20],12%
same,%Inh,[17]; [20],0%
same,%Inh,[18]; [20],26%
same,%Inh,[19]; [20],0%
CN1C(=O)C(Nc2ccc(Cl)c(C(=O)O)c2)=C(c2ccc(Cl)cc2)C1=O [SB-404290],%Inh,[1]; [20],0%
same,%Inh,[2]; [20],0%
same,%Inh,[3]; [20],21%
same,%Inh,[4]; [20],0%
same,%Inh,[5]; [20],0%
same,%Inh,[6]; [20],5%
same,%Inh,[7]; [20],16%
same,%Inh,[8]; [20],0%
same,%Inh,[9]; [20],0%
same,%Inh,[10]; [20],0%
same,%Inh,[11]; [20],6%
same,%Inh,[12]; [20],0%
same,%Inh,[13]; [20],4%
same,%Inh,[14]; [20],0%
same,%Inh,[15]; [20],1%
same,%Inh,[16]; [20],5%
same,%Inh,[17]; [20],2%
same,%Inh,[18]; [20],0%
same,%Inh,[19]; [20],27%
CCn1c(-c2ccccn2)nc2cnccc21 [SB-736398],%Inh,[1]; [20],26%
same,%Inh,[2]; [20],0%
same,%Inh,[3]; [20],0%
same,%Inh,[4]; [20],0%
same,%Inh,[5]; [20],3%
same,%Inh,[6]; [20],37%
same,%Inh,[7]; [20],36%
same,%Inh,[8]; [20],0%
same,%Inh,[9]; [20],0%
same,%Inh,[10]; [20],32%
same,%Inh,[11]; [20],3%
same,%Inh,[12]; [20],100%
same,%Inh,[13]; [20],44%
same,%Inh,[14]; [20],5%
same,%Inh,[15]; [20],6%
same,%Inh,[16]; [20],0%
same,%Inh,[17]; [20],0%
same,%Inh,[18]; [20],23%
same,%Inh,[19]; [20],0%
Cc1cccc(-c2nc(-c3ccc(S(C)(=O)=O)cc3)sc2-c2ccnc(NCCc3ccccc3)c2)c1,%Inh,[1]; [20],0%
same,%Inh,[2]; [20],0%
same,%Inh,[3]; [20],9%
same,%Inh,[4]; [20],0%
same,%Inh,[5]; [20],0%
same,%Inh,[6]; [20],0%
same,%Inh,[7]; [20],0%
same,%Inh,[8]; [20],0%
same,%Inh,[9]; [20],13%
same,%Inh,[10]; [20],14%
same,%Inh,[11]; [20],0%
same,%Inh,[12]; [20],11%
same,%Inh,[13]; [20],0%
same,%Inh,[14]; [20],29%
same,%Inh,[15]; [20],9%
same,%Inh,[16]; [20],82%
same,%Inh,[17]; [20],40%
same,%Inh,[18]; [20],12%
same,%Inh,[19]; [20],16%
O=S(=O)(c1ccc(-c2ccnc3[nH]ccc23)cc1)N1CCCC1 [GSK846226],%Inh,[1]; [20],0%
same,%Inh,[2]; [20],8%
same,%Inh,[3]; [20],2%
same,%Inh,[4]; [20],5%
same,%Inh,[5]; [20],7%
same,%Inh,[6]; [20],3%
same,%Inh,[7]; [20],0%
same,%Inh,[8]; [20],11%
same,%Inh,[9]; [20],0%
same,%Inh,[10]; [20],0%
same,%Inh,[11]; [20],8%
same,%Inh,[12]; [20],21%
same,%Inh,[13]; [20],63%
same,%Inh,[14]; [20],0%
same,%Inh,[15]; [20],0%
same,%Inh,[16]; [20],6%
same,%Inh,[17]; [20],0%
same,%Inh,[18]; [20],11%
same,%Inh,[19]; [20],6%
Cc1cccc(-c2nc(Nc3cccc(C(N)=O)c3)c3ccccc3n2)n1 [GW876019],%Inh,[1]; [20],0%
same,%Inh,[2]; [20],5%
same,%Inh,[3]; [20],9%
same,%Inh,[4]; [20],0%
same,%Inh,[5]; [20],0%
same,%Inh,[6]; [20],0%
same,%Inh,[7]; [20],0%
same,%Inh,[8]; [20],0%
same,%Inh,[9]; [20],0%
same,%Inh,[10]; [20],0%
same,%Inh,[11]; [20],19%
same,%Inh,[12]; [20],12%
same,%Inh,[13]; [20],0%
same,%Inh,[14]; [20],0%
same,%Inh,[15]; [20],0%
same,%Inh,[16]; [20],0%
same,%Inh,[17]; [20],34%
same,%Inh,[18]; [20],16%
same,%Inh,[19]; [20],58%
CS(=O)(=O)c1ccc(-c2nc3n(c2-c2ccncc2)CCC3)cc1 [SKF-105942],%Inh,[1]; [20],12%
same,%Inh,[2]; [20],0%
same,%Inh,[3]; [20],10%
same,%Inh,[4]; [20],0%
same,%Inh,[5]; [20],0%
same,%Inh,[6]; [20],0%
same,%Inh,[7]; [20],29%
same,%Inh,[8]; [20],0%
same,%Inh,[9]; [20],0%
same,%Inh,[10]; [20],100%
same,%Inh,[11]; [20],33%
same,%Inh,[12]; [20],5%
same,%Inh,[13]; [20],1%
same,%Inh,[14]; [20],0%
same,%Inh,[15]; [20],0%
same,%Inh,[16]; [20],0%
same,%Inh,[17]; [20],0%
same,%Inh,[18]; [20],31%
same,%Inh,[19]; [20],14%
Cc1ccccc1-n1cnc2c(N)ncnc21 [SKF-97510],%Inh,[1]; [20],0%
same,%Inh,[2]; [20],1%
same,%Inh,[3]; [20],0%
same,%Inh,[4]; [20],0%
same,%Inh,[5]; [20],0%
same,%Inh,[6]; [20],0%
same,%Inh,[7]; [20],0%
same,%Inh,[8]; [20],0%
same,%Inh,[9]; [20],0%
same,%Inh,[10]; [20],0%
same,%Inh,[11]; [20],11%
same,%Inh,[12]; [20],9%
same,%Inh,[13]; [20],0%
same,%Inh,[14]; [20],9%
same,%Inh,[15]; [20],0%
same,%Inh,[16]; [20],0%
same,%Inh,[17]; [20],0%
same,%Inh,[18]; [20],0%
same,%Inh,[19]; [20],15%
Cc1cc(N2Cc3ccccc3C2)nc(Nc2ccc(S(=O)(=O)N3CCOCC3)cc2)n1.Cl [GSK1669917],%Inh,[1]; [20],0%
same,%Inh,[2]; [20],3%
same,%Inh,[3]; [20],0%
same,%Inh,[4]; [20],0%
same,%Inh,[5]; [20],7%
same,%Inh,[6]; [20],2%
same,%Inh,[7]; [20],10%
same,%Inh,[8]; [20],7%
same,%Inh,[9]; [20],0%
same,%Inh,[10]; [20],0%
same,%Inh,[11]; [20],5%
same,%Inh,[12]; [20],0%
same,%Inh,[13]; [20],0%
same,%Inh,[14]; [20],0%
same,%Inh,[15]; [20],0%
same,%Inh,[16]; [20],3%
same,%Inh,[17]; [20],0%
same,%Inh,[18]; [20],46%
same,%Inh,[19]; [20],3%
Cc1ccc(NC(=O)Nc2cccc(C(F)(F)F)c2)cc1 [GSK955403],%Inh,[1]; 1 µM,0%
same,%Inh,[2]; 1 µM,3%
same,%Inh,[3]; 1 µM,0%
same,%Inh,[4]; 1 µM,0%
same,%Inh,[5]; 1 µM,0%
same,%Inh,[6]; 1 µM,0%
same,%Inh,[7]; 1 µM,0%
same,%Inh,[8]; 1 µM,0%
same,%Inh,[9]; 1 µM,0%
same,%Inh,[10]; 1 µM,0%
same,%Inh,[11]; 1 µM,10%
same,%Inh,[12]; 1 µM,0%
same,%Inh,[13]; 1 µM,0%
same,%Inh,[14]; 1 µM,39%
same,%Inh,[15]; 1 µM,0%
same,%Inh,[16]; 1 µM,10%
same,%Inh,[17]; 1 µM,57%
same,%Inh,[18]; 1 µM,0%
same,%Inh,[19]; 1 µM,46%
Cn1ccc2ncnc(Oc3cccc(C(=O)Nc4ccccc4)c3)c21,%Inh,[1]; [20],0%
same,%Inh,[2]; [20],5%
same,%Inh,[3]; [20],0%
same,%Inh,[4]; [20],0%
same,%Inh,[5]; [20],0%
same,%Inh,[6]; [20],0%
same,%Inh,[7]; [20],0%
same,%Inh,[8]; [20],11%
same,%Inh,[9]; [20],1%
same,%Inh,[10]; [20],29%
same,%Inh,[11]; [20],1%
same,%Inh,[12]; [20],0%
same,%Inh,[13]; [20],1%
same,%Inh,[14]; [20],0%
same,%Inh,[15]; [20],0%
same,%Inh,[16]; [20],0%
same,%Inh,[17]; [20],6%
same,%Inh,[18]; [20],3%
same,%Inh,[19]; [20],0%
